# In PMC7862700, “An all-to-all approach to the identification of sequence-specific readers for epigenetic DNA modifications on cytosine”:
# How the values were obtained:
# Assay in all cases: DAPPL (digital affinity profiling via proximity ligation, sequencing); 10 mM Tris-HCl pH 7.5, 50 mM NaCl, 1 mM DTT, 4% glycerol, room temperature, 30 min; GST-TFs on glutathione beads, 16-mer random dsDNA library, 0.1% formaldehyde crosslink after washing; high values mean tight binding
# FLI1 = target: T1, FLI1 (Homo sapiens, UniProt Q01543 1-452); conditions: protein: recombinant; tags: N-terminal GST; dsDNA, one strand shown
# T1 sequence: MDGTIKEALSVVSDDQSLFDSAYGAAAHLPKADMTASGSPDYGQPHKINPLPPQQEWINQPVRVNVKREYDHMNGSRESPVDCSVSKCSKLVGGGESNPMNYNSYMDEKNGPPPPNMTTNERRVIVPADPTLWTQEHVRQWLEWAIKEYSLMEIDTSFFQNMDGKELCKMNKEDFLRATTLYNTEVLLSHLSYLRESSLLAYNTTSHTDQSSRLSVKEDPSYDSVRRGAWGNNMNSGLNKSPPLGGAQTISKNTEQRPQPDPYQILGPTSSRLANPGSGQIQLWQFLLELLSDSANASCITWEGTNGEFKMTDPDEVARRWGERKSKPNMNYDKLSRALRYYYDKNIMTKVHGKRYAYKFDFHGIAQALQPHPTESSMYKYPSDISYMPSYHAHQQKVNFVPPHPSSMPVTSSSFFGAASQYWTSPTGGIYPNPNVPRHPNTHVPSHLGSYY
# How it was run: (§1)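 Beads coated with glutathione captured GST-fused human transcription factors that had been expressed in yeast, and the factors were then given DNA barcodes and pooled with a tag-only sample. The pools were incubated with 200 nmole of a random double-stranded 16-mer DNA library in Tris/NaCl/DTT/glycerol buffer for 30 min at room temperature, washed, crosslinked with 0.1% formaldehyde and proximity-ligated with BsaI/T4 ligase at 37 °C for 1 h. PCR amplification and Illumina NextSeq500 sequencing came last. Binding signal is each hexamer's read frequency for a factor divided by its frequency for the tag-only sample.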
# ELK1 = target: T2, ELK1 (Homo sapiens, UniProt P19419 1-428); conditions: protein: recombinant; tags: N-terminal GST; dsDNA, one strand shown
# T2 sequence: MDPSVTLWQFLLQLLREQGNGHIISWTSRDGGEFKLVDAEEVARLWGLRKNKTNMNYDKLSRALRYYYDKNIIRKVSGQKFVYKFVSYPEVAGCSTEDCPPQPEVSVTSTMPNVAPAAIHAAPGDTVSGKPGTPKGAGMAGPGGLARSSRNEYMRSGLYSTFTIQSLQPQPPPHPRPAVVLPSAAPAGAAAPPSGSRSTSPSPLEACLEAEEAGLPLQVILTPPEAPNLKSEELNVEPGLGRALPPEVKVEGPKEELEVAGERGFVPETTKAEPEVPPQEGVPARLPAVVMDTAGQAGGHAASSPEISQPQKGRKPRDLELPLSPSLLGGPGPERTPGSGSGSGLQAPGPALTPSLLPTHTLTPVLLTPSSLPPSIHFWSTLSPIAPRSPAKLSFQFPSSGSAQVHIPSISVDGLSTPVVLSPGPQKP
# How it was run: as §1
# GABPA = target: T3, GABPA (Homo sapiens, UniProt Q06546 1-454); conditions: protein: recombinant; tags: N-terminal GST; dsDNA, one strand shown
# T3 sequence: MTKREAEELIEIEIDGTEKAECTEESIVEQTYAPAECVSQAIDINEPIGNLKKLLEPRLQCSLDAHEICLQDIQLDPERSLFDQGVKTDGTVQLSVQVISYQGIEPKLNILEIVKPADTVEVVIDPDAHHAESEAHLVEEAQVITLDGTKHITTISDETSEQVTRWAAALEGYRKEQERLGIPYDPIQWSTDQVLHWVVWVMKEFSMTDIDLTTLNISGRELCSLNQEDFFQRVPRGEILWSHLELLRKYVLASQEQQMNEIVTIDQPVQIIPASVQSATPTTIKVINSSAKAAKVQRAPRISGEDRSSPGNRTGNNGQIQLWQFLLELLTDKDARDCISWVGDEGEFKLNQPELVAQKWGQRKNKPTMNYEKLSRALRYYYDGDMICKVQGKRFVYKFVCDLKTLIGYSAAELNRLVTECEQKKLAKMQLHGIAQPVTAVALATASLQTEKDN
# How it was run: as §1
# ERG = target: T4, ERG (Homo sapiens, UniProt P11308 1-479); conditions: protein: recombinant; tags: N-terminal GST; dsDNA, one strand shown
# T4 sequence: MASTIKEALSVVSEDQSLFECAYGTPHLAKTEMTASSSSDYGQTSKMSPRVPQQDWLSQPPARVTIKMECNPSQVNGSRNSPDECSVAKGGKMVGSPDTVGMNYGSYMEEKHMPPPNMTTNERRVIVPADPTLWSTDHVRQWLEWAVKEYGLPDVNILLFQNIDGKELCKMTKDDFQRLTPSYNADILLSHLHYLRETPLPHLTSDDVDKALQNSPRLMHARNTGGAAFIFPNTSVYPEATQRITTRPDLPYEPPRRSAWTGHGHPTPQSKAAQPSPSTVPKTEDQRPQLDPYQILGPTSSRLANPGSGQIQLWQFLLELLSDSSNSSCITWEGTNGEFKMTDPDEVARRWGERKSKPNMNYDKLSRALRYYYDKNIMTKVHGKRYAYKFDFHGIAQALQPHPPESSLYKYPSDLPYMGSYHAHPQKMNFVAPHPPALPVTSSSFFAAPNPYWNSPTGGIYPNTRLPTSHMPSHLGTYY
# How it was run: as §1
# ELF1 = ELF1 (Homo sapiens, UniProt P32519 1-619); conditions: protein: recombinant; tags: N-terminal GST; dsDNA, one strand shown
# How it was run: as §1
# EHF = target: T5, EHF (Homo sapiens, UniProt Q9NZC4 1-300); conditions: protein: recombinant; tags: N-terminal GST; dsDNA, one strand shown
# T5 sequence: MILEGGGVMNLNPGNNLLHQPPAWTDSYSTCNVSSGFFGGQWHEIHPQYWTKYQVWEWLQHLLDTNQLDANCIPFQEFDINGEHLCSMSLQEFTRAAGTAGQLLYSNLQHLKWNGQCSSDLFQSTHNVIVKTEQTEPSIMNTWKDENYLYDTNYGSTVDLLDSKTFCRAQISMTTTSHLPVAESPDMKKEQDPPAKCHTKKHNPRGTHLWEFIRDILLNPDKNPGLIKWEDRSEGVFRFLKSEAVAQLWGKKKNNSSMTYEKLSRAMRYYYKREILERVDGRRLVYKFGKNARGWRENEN
# How it was run: as §1
# SPI1 = SPI1 (Homo sapiens, UniProt P17947 1-270); conditions: protein: recombinant; tags: N-terminal GST; dsDNA, one strand shown
# How it was run: as §1
# SPIB = SPIB (Homo sapiens, UniProt Q01892 1-262); conditions: protein: recombinant; tags: N-terminal GST; dsDNA, one strand shown
# How it was run: as §1
# ELK3 = target: T6, ELK3 (Homo sapiens, UniProt P41970 1-407); conditions: protein: recombinant; tags: N-terminal GST; dsDNA, one strand shown
# T6 sequence: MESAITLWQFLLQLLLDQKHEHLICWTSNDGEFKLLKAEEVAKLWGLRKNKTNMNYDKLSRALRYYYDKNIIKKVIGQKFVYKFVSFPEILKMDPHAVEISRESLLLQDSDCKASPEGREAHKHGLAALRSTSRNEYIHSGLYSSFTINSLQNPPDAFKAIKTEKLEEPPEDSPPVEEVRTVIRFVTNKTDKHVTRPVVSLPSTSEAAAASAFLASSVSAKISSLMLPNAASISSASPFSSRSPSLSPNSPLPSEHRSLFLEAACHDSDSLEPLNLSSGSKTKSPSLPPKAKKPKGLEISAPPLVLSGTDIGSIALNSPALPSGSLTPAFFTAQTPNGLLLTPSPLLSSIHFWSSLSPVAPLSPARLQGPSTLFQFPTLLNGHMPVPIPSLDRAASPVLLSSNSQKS
# How it was run: as §1
# FEV = target: T7, FEV (Homo sapiens, UniProt Q99581 1-238); conditions: protein: recombinant; tags: N-terminal GST; dsDNA, one strand shown
# T7 sequence: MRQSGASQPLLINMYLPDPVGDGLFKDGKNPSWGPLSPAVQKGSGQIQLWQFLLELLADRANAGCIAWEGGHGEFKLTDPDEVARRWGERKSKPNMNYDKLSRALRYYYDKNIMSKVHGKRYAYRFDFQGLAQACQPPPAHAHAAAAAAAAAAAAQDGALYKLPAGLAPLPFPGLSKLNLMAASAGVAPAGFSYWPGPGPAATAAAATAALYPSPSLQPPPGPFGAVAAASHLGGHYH
# How it was run: as §1
# ETV5 = ETV5 (Homo sapiens, UniProt P41161 1-510); conditions: protein: recombinant; tags: N-terminal GST; dsDNA, one strand shown
# How it was run: as §1
# HSF1 = HSF1 (Homo sapiens, UniProt Q00613 1-529); conditions: protein: recombinant; tags: N-terminal GST; chain copies: 3; dsDNA, one strand shown
# How it was run: as §1
# SPIC = target: T8, SPIC (Homo sapiens, UniProt Q8N5J4 1-248); conditions: protein: recombinant; tags: N-terminal GST; dsDNA, one strand shown
# T8 sequence: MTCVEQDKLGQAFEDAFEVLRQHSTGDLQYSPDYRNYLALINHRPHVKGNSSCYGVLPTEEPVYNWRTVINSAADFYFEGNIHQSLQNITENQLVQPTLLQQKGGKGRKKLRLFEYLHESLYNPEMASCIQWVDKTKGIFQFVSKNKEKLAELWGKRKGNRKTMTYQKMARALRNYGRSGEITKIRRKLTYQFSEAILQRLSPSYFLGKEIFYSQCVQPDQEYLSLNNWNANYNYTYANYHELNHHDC
# How it was run: as §1
# ELF4 = ELF4 (Homo sapiens, UniProt Q99607 1-663); conditions: protein: recombinant; tags: N-terminal GST; dsDNA, one strand shown
# How it was run: as §1
# ELK4 = target: T9, ELK4 (Homo sapiens, UniProt P28324-2 1-405); conditions: protein: recombinant; tags: N-terminal GST; dsDNA, one strand shown
# T9 sequence: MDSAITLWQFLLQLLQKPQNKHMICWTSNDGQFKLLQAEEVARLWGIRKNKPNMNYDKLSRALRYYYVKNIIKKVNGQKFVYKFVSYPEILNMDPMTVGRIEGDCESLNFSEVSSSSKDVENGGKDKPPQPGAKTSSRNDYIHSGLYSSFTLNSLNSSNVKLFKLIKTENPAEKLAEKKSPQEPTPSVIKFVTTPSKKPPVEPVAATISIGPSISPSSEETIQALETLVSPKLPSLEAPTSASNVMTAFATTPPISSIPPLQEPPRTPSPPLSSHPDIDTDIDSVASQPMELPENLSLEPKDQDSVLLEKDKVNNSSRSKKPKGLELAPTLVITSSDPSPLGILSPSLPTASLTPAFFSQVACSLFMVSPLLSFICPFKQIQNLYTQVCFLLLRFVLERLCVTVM
# How it was run: as §1
# ETV2 = target: T10, ETV2 (Homo sapiens, UniProt O00321 1-342); conditions: protein: recombinant; tags: N-terminal GST; dsDNA, one strand shown
# T10 sequence: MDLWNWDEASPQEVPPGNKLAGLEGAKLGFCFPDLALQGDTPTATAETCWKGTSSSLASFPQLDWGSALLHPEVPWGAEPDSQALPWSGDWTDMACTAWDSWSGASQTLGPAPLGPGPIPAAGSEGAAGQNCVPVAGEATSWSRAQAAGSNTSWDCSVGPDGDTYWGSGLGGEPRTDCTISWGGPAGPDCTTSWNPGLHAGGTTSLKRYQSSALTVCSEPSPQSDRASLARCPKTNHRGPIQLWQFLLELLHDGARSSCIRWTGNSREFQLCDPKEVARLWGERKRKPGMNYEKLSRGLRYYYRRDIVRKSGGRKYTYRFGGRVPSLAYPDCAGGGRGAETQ
# How it was run: as §1
# ELF3 = target: T11, ELF3 (Homo sapiens, UniProt P78545 1-371); conditions: protein: recombinant; tags: N-terminal GST; dsDNA, one strand shown
# T11 sequence: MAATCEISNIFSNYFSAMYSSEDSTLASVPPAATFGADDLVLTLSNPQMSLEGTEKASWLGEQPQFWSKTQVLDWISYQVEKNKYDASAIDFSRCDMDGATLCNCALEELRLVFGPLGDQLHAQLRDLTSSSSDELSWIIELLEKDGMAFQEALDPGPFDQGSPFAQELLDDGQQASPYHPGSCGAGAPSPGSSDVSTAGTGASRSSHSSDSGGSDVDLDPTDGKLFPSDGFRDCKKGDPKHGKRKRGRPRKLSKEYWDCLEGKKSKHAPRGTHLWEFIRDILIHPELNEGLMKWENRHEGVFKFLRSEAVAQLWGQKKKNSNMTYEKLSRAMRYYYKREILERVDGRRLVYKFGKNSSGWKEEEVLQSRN
# How it was run: as §1
# CRX = CRX (Homo sapiens, UniProt O43186 1-299); conditions: protein: recombinant; tags: N-terminal GST; dsDNA, one strand shown
# How it was run: as §1
# ETV1 = ETV1 (Homo sapiens, UniProt P50549 1-477); conditions: protein: recombinant; tags: N-terminal GST; dsDNA, one strand shown
# How it was run: as §1
# Sequence of ELF1 (P32519 whole entry): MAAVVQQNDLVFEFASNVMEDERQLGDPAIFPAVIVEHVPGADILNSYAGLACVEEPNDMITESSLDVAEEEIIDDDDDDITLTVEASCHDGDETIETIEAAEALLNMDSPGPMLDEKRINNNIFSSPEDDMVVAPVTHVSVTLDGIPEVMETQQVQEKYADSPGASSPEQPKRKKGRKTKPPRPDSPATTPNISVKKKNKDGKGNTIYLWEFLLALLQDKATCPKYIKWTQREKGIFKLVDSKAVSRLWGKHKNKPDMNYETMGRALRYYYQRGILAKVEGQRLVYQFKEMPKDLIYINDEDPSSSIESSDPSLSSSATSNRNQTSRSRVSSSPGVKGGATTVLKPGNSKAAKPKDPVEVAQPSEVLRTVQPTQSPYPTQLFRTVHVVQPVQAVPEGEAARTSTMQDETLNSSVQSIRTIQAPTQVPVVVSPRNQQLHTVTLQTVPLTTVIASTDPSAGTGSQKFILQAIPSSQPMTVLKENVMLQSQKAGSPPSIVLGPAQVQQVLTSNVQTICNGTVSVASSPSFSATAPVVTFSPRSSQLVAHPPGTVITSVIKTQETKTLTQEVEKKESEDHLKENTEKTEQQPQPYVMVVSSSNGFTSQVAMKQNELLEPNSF
# Sequence of HSF1 (Q00613 whole entry): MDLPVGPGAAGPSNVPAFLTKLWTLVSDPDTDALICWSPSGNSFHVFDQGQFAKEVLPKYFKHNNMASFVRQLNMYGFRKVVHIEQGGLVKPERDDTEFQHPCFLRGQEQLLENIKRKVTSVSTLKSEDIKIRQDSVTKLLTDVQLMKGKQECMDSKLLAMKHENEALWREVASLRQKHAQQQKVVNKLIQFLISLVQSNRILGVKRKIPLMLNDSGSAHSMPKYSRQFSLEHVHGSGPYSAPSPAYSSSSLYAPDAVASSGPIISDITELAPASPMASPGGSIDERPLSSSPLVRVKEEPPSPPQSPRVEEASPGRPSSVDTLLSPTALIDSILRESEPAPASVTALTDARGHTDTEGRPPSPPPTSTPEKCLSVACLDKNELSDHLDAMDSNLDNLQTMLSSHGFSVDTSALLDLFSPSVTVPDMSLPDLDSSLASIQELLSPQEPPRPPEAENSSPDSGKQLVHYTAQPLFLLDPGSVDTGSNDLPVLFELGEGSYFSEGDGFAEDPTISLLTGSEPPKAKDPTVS
# Sequence of ELF4 (Q99607 whole entry): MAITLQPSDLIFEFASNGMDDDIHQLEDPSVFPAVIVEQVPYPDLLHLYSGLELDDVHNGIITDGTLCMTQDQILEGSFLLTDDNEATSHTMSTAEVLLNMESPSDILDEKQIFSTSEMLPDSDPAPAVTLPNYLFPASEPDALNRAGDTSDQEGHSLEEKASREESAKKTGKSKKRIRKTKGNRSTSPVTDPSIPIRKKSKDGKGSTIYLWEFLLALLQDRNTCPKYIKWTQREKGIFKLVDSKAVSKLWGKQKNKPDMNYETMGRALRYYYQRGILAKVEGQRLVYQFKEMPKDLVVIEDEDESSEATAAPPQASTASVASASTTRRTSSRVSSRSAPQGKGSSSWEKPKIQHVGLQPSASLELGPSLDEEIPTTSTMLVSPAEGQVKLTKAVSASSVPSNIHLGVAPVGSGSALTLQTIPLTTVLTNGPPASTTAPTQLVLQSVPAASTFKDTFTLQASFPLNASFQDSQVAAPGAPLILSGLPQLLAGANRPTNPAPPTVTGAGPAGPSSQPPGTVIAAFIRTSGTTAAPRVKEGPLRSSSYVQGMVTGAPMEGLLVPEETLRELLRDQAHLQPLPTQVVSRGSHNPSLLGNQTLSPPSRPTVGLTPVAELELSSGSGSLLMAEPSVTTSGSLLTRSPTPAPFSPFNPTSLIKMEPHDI
# Sequence of SPIB (Q01892 whole entry): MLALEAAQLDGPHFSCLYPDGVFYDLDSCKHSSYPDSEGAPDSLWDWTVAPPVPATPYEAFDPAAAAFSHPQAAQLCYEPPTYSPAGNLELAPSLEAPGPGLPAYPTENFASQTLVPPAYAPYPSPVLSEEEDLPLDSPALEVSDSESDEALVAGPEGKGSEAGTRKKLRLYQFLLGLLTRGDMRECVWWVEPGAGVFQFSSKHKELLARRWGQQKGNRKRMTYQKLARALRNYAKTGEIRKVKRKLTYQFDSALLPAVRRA
# Sequence of ETV5 (P41161 whole entry): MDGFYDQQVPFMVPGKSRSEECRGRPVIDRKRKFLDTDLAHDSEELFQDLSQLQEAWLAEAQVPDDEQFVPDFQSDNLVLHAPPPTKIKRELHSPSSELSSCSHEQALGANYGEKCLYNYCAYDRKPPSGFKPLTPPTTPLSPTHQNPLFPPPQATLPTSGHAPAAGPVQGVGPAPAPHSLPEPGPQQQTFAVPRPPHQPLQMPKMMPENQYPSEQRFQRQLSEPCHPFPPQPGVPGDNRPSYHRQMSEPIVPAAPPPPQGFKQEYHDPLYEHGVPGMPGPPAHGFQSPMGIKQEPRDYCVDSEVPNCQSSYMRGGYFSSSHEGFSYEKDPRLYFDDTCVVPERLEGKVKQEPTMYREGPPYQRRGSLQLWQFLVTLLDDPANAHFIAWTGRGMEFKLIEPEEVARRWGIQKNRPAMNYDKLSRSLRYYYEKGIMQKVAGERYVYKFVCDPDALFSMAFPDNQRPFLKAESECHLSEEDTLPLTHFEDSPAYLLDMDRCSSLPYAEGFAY
# Sequence of CRX (O43186 whole entry): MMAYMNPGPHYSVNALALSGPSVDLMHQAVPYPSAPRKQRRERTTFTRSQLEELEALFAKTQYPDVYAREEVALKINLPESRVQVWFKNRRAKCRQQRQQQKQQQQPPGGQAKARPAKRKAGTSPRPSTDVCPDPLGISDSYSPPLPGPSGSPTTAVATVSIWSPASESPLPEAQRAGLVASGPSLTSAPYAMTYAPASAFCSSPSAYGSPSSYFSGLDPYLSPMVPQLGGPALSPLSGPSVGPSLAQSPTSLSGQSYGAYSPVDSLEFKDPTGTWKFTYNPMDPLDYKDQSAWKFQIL
# Sequence of ETV1 (P50549 whole entry): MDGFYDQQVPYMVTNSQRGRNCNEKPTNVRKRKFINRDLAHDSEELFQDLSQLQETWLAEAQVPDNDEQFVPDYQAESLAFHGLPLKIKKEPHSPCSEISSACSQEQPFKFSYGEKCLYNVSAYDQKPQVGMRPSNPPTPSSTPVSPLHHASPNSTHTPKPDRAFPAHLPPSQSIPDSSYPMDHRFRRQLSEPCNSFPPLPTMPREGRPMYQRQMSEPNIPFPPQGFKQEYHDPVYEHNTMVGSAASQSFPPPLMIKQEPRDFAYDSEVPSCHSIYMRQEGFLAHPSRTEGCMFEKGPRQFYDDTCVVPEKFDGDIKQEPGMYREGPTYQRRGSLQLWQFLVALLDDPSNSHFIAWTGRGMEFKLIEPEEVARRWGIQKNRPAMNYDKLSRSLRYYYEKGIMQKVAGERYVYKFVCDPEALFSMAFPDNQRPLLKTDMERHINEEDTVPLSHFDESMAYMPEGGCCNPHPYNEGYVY
sequence,measurement,setting,value
TGCTAG,binding signal,FLI1,"1.11 fold enrichment (6-mer frequency, TF over GST control)"
same,binding signal,ELK1,"1.08 fold enrichment (6-mer frequency, TF over GST control)"
same,binding signal,GABPA,"1.08 fold enrichment (6-mer frequency, TF over GST control)"
same,binding signal,ERG,"1.11 fold enrichment (6-mer frequency, TF over GST control)"
same,binding signal,ELF1,"1.16 fold enrichment (6-mer frequency, TF over GST control)"
same,binding signal,EHF,"1.1 fold enrichment (6-mer frequency, TF over GST control)"
same,binding signal,SPI1,"1.2 fold enrichment (6-mer frequency, TF over GST control)"
same,binding signal,SPIB,"1.19 fold enrichment (6-mer frequency, TF over GST control)"
same,binding signal,ELK3,"1.03 fold enrichment (6-mer frequency, TF over GST control)"
same,binding signal,FEV,"1.15 fold enrichment (6-mer frequency, TF over GST control)"
same,binding signal,ETV5,"1.3 fold enrichment (6-mer frequency, TF over GST control)"
same,binding signal,HSF1,"1.94 fold enrichment (6-mer frequency, TF over GST control)"
same,binding signal,SPIC,"1.17 fold enrichment (6-mer frequency, TF over GST control)"
same,binding signal,ELF4,"1.19 fold enrichment (6-mer frequency, TF over GST control)"
same,binding signal,ELK4,"1.26 fold enrichment (6-mer frequency, TF over GST control)"
same,binding signal,ETV2,"1.01 fold enrichment (6-mer frequency, TF over GST control)"
same,binding signal,ELF3,"1.34 fold enrichment (6-mer frequency, TF over GST control)"
same,binding signal,CRX,"1.21 fold enrichment (6-mer frequency, TF over GST control)"
same,binding signal,ETV1,"1.17 fold enrichment (6-mer frequency, TF over GST control)"
